In PubChem BioAssay AID720488 (Milwaukee Institute for Drug Discovery, 2013):
The whole screen tested about 16,000 compounds, of which about 960 (6%) were called active.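 The calls were made as follows: active = compound fluorescence over control fluorescence at most 0.8, a quencher, or at least a set upper limit, an enhancer; inactive = ratio between 0.8 and the set upper limit.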 This excerpt belongs to a sample that is enriched for actives.

assay: fluorescence interference in NS3h DNA assay – biochemical, ChemBridge library, Cy5 readout, artefact control for HCV NS3 helicase inhibitor project (AID 720488); settings: Cy5-dT15 DNA with NS3h, at 100 µM, actives lie on both sides, signal over control mean, under 1 quenches

Row | SMILES | fluorescence interference ratio
1 | CN(C)c1ccc(/C=C2/SC(=S)N(c3ccc(F)cc3)C2=O)cc1 | 1.06 (inactive)
2 | COC(=O)C1=C(C)NC2=C(C(=O)c3ccccc32)C1c1cc2c(cc1Br)OCO2 (stereo not given) | 1.02 (inactive)
3 | CC(=O)c1cccc(N2C(=O)C3C4C=CC(C5CC45)C3C2=O)c1 (stereo not given) | 0.66 (active)
4 | CC(=O)Nc1ccc(NC(=S)NC(=O)/C=C/c2ccccc2)cc1 | 1.07 (inactive)
5 | CC1=NN(C(=O)c2ccc(Br)cc2)C(O)(c2ccccc2)C1 (stereo not given) | 0.753 (active)
6 | CCOC(=O)c1ccc(NC(=O)C(=O)NCc2ccc(C)cc2)cc1 | 1 (inactive)
7 | O=C(CSc1ncc(-c2ccccc2)[nH]1)Nc1ccc(Br)cc1 | 0.959 (inactive)
8 | CCOC(=O)c1ccc(-n2c(C)cc(/C=N\n3cnnc3)c2C)cc1 | 1.03 (inactive)
9 | COc1ccc(Br)cc1/C=C1/SC(=S)N(c2cccc(C(F)(F)F)c2)C1=O | 0.773 (active)
10 | CCOC(=O)c1sc(NC(=O)COc2ccc(C)cc2C)c(C(=O)OCC)c1C | 0.985 (inactive)
11 | COc1ccccc1NC(=O)CN(c1cccc([N+](=O)[O-])c1)S(=O)(=O)c1ccccc1 | 0.943 (inactive)
12 | O=C1CC2c3ccccc3C1C1C(=O)N(c3ccc(Br)cc3)C(=O)C21 (stereo not given) | 1.04 (inactive)
13 | O=C1NC(=O)C(=Cc2cc([N+](=O)[O-])cc(Br)c2O)C(=O)N1 | 0.895 (inactive)
14 | COc1ccc(NC(=O)c2cccc(Cl)c2Cl)cc1OC | 0.784 (active)
15 | CCOC(=O)C1CCN(C(=O)Nc2ccc(Cl)cc2)CC1 | 1.01 (inactive)
16 | S=C1NC(c2ccccc2)=NCN1c1ccc(Br)cc1 | 0.684 (active)
17 | O=C(O)CC1S/C(=N\N=C/c2ccccc2O)N(c2ccc(O)cc2)C1=O (stereo not given) | 1.05 (inactive)
18 | COc1cc(/C=C2/SC(=S)N(c3c(C)n(C)n(-c4ccccc4)c3=O)C2=O)c([N+](=O)[O-])cc1OC | 0.991 (inactive)
19 | CC(=O)CC(=O)Nc1ccc2c(c1)OCCO2 | 1.13 (inactive)
20 | Cc1cc(C)c(C(O)=Cc2nc3ccccc3[nH]c2=O)c(C)c1 | 1.05 (inactive)
21 | C=CCN1C(=O)/C(=C/c2ccccc2OCc2ccc([N+](=O)[O-])cc2)SC1=S | 1.07 (inactive)
22 | COc1ccc(N2C(=O)C3C4C=CC(C4=C(C)C)C3C2=O)c([N+](=O)[O-])c1 (stereo not given) | 0.887 (inactive)
23 | CCN1C(=O)C(=Cc2ccc(O)cc2)C(=O)NC1=S | 1.02 (inactive)
24 | C=C(C)Cn1c(-c2ccc([N+](=O)[O-])cc2)n[nH]c1=S | 1.03 (inactive)
25 | O=C(CSc1nc2ccccc2o1)Nc1ccc2c(c1)OCO2 | 0.937 (inactive)
